From PubChem BioAssay AID2284353 (EPA ToxCast)
Results filed as inconclusive are left out. Active and inactive are the calls of the source. How the source made its calls: active means hit-call score of the fitted dose curve at least 0.9, where 1 is the maximum; inconclusive means response in the unintended direction; inactive means score below 0.9.

system: Japanese medaka Peroxisome Proliferator-activated Receptor gamma (PPARg), gene 100304459; experiment: ATG_jmPPARg_EcoTox2: Attagene TRANS-FACTORIAL EcoTox-2 HepG2 Assay for Japanese medaka Peroxisome Proliferator-activated Receptor gamma (PPARg)
Description: ATG_EcoTox2 is a cell-based, multiplexed assay created by modifying the existing Attagene TRANS-FACTORIAL system to include a panel of nuclear receptors from some or all the following species: human (Homo sapiens), african clawed frog (Xenopus laevis), rainbow trout (Oncorhynchus mykiss), japanese medaka (Oryzias latipes), and zebrafish (Danio rerio). The ECOTOX2-FACTORIAL format uses HepG2, a human liver cell line, with measurements taken at 24 hours after chemical dosing in a 24-well plate. ATG_jmPPARg_EcoTox2 is one of 29 assay components calculated in the ATG_EcoTox2 assay. It is designed to make measurements of mRNA induction, a form of inducible reporter, as detected with fluorescence intensity signals by Reverse transcription polymerase chain reaction (RT-PCR) and Capillary electrophoresis technology.The assay endpoint ATG_jmPPARg_EcoTox2 was analyzed in the positive analysis fitting direction relative to DMSO as the negative control and baseline of activity. Using a type of inducible reporter, measures of mRNA for gain-of-signal activity can be used to understand the reporter gene at the transcription factor-level as they relate to the gene PPARg. Furthermore, this assay endpoint can be referred to as a primary readout, because this assay has produced multiple assay endpoints where this one serves a reporter gene function. To generalize the intended target to other relatable targets, this assay endpoint is annotated to the nuclear receptor intended target family, where the subfamily is non-steroidal.
Human liver HepG2 cells are transiently transfected with multiple reporter transcription units (MRTUs) in 6-well plates using FuGene 6 reagent (Roche; 3 ml FuGene/1 mg DNA). The MRTU constructs are regulated by a cis-regulating element (promoter). Each RTU expresses a GAL4-UAS that regulates the transcription of a nearby target reporter gene sequence. A major difference between the CIS and TRANS system is that in CIS activities of endogenous TFs are measured, whereas the TRANS assay evaluates changes in activities of exogenous, chimeric NR-Gal4 proteins. […] At the end of 24 hour incubation, total RNA was isolated using TriZol reagent (Invitrogen). The isolated RNA is then reverse-transcribed using oligo(dT) primer and Mo-MLV reverse transcriptase (Invitrogen) with DNAse I (Ambion) treatment for 30 min. The one-tenth of the produced cDNA was amplified by PCR using Taq DNA polymerase (Invitrogen) and two reporter sequence-specific primers. The PCR products were fluorescently labeled by primer extension with 6-arboxyfluorescein (6-FAM) 5'-labeled reporter sequence-specific primer (2 min at 95 C, 20 s at 68 C and 10 min at 72 C) and these products were digested with 5U of HpaI (New England Biolabs) for 2h at 37 C. The fragments were purified using Qiaquick PCR columns (Qiagen), analyzed on an ABI 3130xL genetic analyzer (Applied Biosystems) with peak positions identified by using a set of X-rhodamine (ROX)-labeled MapMarker1000 molecular weight standards (BioVentures). The raw capillary electrophoresis data was processed using Attagraph software (Attagene).

| Compound | outcome | AC50 |
| --- | --- | --- |
| C[C@]12C=CC(=O)C=C1CC[C@@H]1[C@@H]2C(=O)C[C@@]2(C)[C@H]1CC[C@]2(O)C(=O)CO | inactive |  |
| Cc1ccc(C)c(OCCCC(C)(C)C(=O)O)c1 | inactive |  |
| Cc1c(C)c2c(c(C)c1O)CCC(C)(COc1ccc(CC3SC(=O)NC3=O)cc1)O2 (stereo not drawn) | inactive |  |
| Cc1nc(-c2ccc(C(F)(F)F)cc2)sc1C(=O)NCc1ccc(OC(C)(C)C(=O)O)cc1 |  | 20.9 µM (active) |
| CC(C)OC(=O)C(C)(C)Oc1ccc(C(=O)c2ccc(Cl)cc2)cc1 | inactive |  |
| C=C(c1ccc(C(=O)O)cc1)c1cc2c(cc1C)C(C)(C)CCC2(C)C |  | 5.55 µM (active) |
| CC(c1cc2ccccc2s1)N(O)C(N)=O (stereo not drawn) | inactive |  |
| CN(CCOc1ccc(CC2SC(=O)NC2=O)cc1)c1ccccn1 (stereo not drawn) | inactive |  |
